From PubChem BioAssay (NCATS)
Results filed as inconclusive are left out. Where a call stands in place of a potency, no number is given. Active and inactive are the calls of the source. Calls follow the shape of the dose curve; as a rule, active = well fitted inhibition curve with a large enough effect; inconclusive = small, poorly fitted or top-dose-only effect; inactive = no such curve, though single readings can be large or run the other way.

target: Tumor susceptibility gene 101 protein (Homo sapiens) (UniProt Q99816); assay: qHTS Assay for Iinhibitors of HIV-1 Budding by Blocking the Interaction of PTAP/TSG101: Hit Validation (AID 651600); details: PTAP peptide/TSG101 UEV interaction, biochemical assay; series mostly up to 57.5 µM; also: nearly all actives have a fitted effect of over 70% in size
Sequence (Q99816 whole entry, looked up): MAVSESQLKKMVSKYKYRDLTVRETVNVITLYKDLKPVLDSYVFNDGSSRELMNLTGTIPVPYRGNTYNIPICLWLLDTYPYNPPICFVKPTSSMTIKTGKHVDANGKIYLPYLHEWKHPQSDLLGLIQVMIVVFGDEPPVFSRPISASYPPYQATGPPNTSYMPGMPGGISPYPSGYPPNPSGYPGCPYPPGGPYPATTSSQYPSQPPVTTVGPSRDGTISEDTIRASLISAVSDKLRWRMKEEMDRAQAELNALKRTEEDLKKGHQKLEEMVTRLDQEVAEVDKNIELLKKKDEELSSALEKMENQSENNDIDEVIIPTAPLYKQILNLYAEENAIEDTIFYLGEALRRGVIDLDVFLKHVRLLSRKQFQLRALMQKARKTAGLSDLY
From the text: Stages of the HIV-1 replication cycle, specifically virus assembly and release, provide underexploited targets for the development of novel antiviral inhibitors. The late stages of HIV-1 replication are mediated by the Gag precursor protein, Pr55Gag. Expression of Pr55Gag is both necessary and sufficient for the production of virus-like particles from Gag-expressing cells. The Gag protein hijacks key host proteins involved in endocytic machinery of the host cell to promote endosomal processing and viral budding. The budding process requires a direct interaction between a […] (PTAP) motif in the p6 domain of Gag and the cellular endosomal sorting protein known as Tsg101. In this way, the Gag PTAP motif promotes the host cells to recruit viral particles to the plasma membrane where the new viral particles are released, effectively turning the host cells into viral factories. A fluorescence anisotropy assay has been developed to quantitatively measure the PTAP-Tsg101 interaction which can be used to screen for inhibitors of this interaction.
NIH Molecular Libraries Probe Production Network [MLPCN]
NIH Chemical Genomics Center [NCGC]
PI Name: Dr. Eric Freed, NCI
Two uL of the Tsg101 binding domain in buffer (10 mM HEPES pH 7.5; 0.15 M NaCl, 0.01% Tween 20; 3 mM EDTA;0.1 mM TCEP) was dispensed into Greiner black MB 1536-well plates (final concentration 10 uM). Then, 23 nL of compounds or DMSO were delivered to each well using a pin tool. Finally, 2 uL of a FITC-labeled peptide containing the PTAP motif (1) in the same buffer was dispensed (50 nM final concentration) and the binding was allowed to proceed for 20 min. at r.t. Fluorescent polarization was determined using FITC excitation and polarized emission filters on a Perkin Elmer Viewlux.
Keywords: Tsg101, PTAP, Gag, HIV, fluorescent polarization, MLSMR, MLPCN, NIH Roadmap, qHTS, NCGC
Potency is read from the fitted curve at half-maximal effect.

SMILES	Potency
CCCCn1c(SCC(=O)c2cc(OC)ccc2OC)nc2cc(S(N)(=O)=O)ccc21	inactive
CCN(CC)C(=O)[C@H]1CC(CC(=O)NCc2cccc(C(F)(F)F)c2)C(=O)N2CCc3c([nH]c4ccc(OC)cc34)[C@]12C (stereo not given in full)	inactive
Cc1ccc(NC(=O)/C(C#N)=C(\N)C(Cl)(Cl)Cl)nc1	18.3 µM (active)
O=C(C1=C(O)C(=O)N(c2nccs2)C1c1ccccc1)c1cc2ccccc2o1 (stereo not given)	5.17 µM (active)
COc1ccc(CCn2c(=N)c(S(=O)(=O)c3ccc(Cl)cc3)cc3c(=O)n4ccccc4nc32)cc1	6.51 µM (active)
CC(C)(C)C(=O)c1sc2nc(-c3cccs3)cc(C(F)(F)F)c2c1N	inactive
Clc1ccc(C2=CC(c3ccco3)n3ncnc3N2)cc1 (stereo not given)	inactive
COc1ccc(CNS(=O)(=O)c2cc3c(cc2Cl)N(C(C)=O)CCO3)cc1	inactive
CC(=O)Nc1ccc(S(=O)(=O)Nc2nc3n(n2)C(c2ccccc2)C=C(c2ccc(Cl)cc2)N3)cc1 (stereo not given)	inactive
CC1CC(C)CN(C(=O)c2ccc3c(c2NCCO)C(=O)c2ccccc2C3=O)C1 (stereo not given)	inactive
CCN(c1ccc(N=Cc2c(O)n(Cc3ccc(OC)cc3)c(=O)c3ccccc23)cc1)C(C)C	25.9 µM (active)
O=c1oc2c3c4c(cc2c2c1CCC2)OCCN4CCC3	inactive
CCN1CCN(Cc2ccc(NC(=O)Nc3ccccc3OC)cc2)CC1	inactive
CC(C)(C)c1ccc(C2C3=C(CCCC3=O)NC3=C2C(=O)c2ccccc23)cc1 (stereo not given)	inactive
COc1ccc2c(C=Nc3c(C)n(C)n(-c4ccccc4)c3=O)c(O)n(Cc3ccco3)c(=O)c2c1	29.1 µM (active)
CCN(CC)S(=O)(=O)c1ccc(C(=O)OCCN2C(=O)c3cccc4c(N5CCOCC5)ccc(c34)C2=O)cc1	4.11 µM (active)
Nc1c(C(=O)C2CC2)sc2nc(-c3ccccc3)cc(C(F)(F)F)c12	inactive
CCCN1C(=O)/C(=C/C=C2\N(CC)c3ccccc3C2(C)C)SC1=S	29.1 µM (active)
Cc1ccc(NC(=S)Nc2ccc3nc(-c4ccccn4)c(-c4ccccn4)nc3c2)cc1C	inactive
Cc1ccc(Nc2ccc([N+](=O)[O-])ccc2=O)cc1	inactive

SMILES	Potency
Cc1cc[n+](-c2[nH]c(=O)sc2/C=N/NC([S-])=Nc2ccccc2)cc1	18.3 µM (active)
CCn1c(/C=C/c2cc[n+](C)cc2)nc2ccccc21	inactive
CCCCC(=O)NC1=NC(=O)C(C)(C)S1	inactive
O=[N+]([O-])c1cc(Cl)c2cccnc2c1O	inactive
Oc1oc(-c2ccccc2)nc1C=Nc1cccc2ccccc12	inactive
O=[N+]([O-])c1cc(Br)cc(/C=N/n2cnnc2)c1O	inactive
COc1cc(/C=c2\sc3nc(=O)c(-c4ccccc4)nn3c2=O)ccc1OCCC(C)C	inactive
C/C(N)=C(/C#N)C(=O)CSc1ncnc2ccccc12	inactive
Nc1c(C(=O)c2cccs2)sc2nsc(SCCN3CCCCC3)c12	14.6 µM (active)
Fc1ccc(C2=CC(c3ccco3)n3ncnc3N2)cc1 (stereo not given)	inactive
CN1CC=C2C(C#N)=C(N)C(C#N)(C#N)[C@H](c3ccoc3)[C@H]2C1	inactive
COC(=O)CNc1c(-c2ccccc2)nc2ccc(Br)cn12	inactive
c1ccc2[nH]c3cc4ncnc4cc3nc2c1	6.51 µM (active)
CSc1c(C#N)c(N)nc2sc(C(=O)c3ccc(Cl)c(Cl)c3)c(N)c12	inactive
Cc1c(C(=O)NCc2ccccc2)sc2nc3n(c(=O)c12)CCCCC3	inactive
Cc1cccc2cc(/C=C3\N=C(c4ccccc4)OC3=O)c(N3CCOCC3)nc12	inactive
Cc1cc2c(cc1C)NC(c1c(C)n(C)n(-c3ccccc3)c1=O)C1=C(CC(C)(C)CC1=O)N2 (stereo not given)	inactive
COc1ccc(OC)c2cc3ccccc3cc12	32.6 µM (active)
O=C1Nc2ccc(F)cc2C12Nc1ccccc1-c1nnc(SCc3ccccc3F)nc1O2 (stereo not given)	inactive
N#CC(C(=O)NC1CC1)c1nc2ccccc2nc1N1CCCC1 (stereo not given)	inactive
